Experiment [1] has as its target T1, Serine/threonine-protein kinase 17A (Homo sapiens) (UniProt Q9UEE5).
T1 sequence (whole entry): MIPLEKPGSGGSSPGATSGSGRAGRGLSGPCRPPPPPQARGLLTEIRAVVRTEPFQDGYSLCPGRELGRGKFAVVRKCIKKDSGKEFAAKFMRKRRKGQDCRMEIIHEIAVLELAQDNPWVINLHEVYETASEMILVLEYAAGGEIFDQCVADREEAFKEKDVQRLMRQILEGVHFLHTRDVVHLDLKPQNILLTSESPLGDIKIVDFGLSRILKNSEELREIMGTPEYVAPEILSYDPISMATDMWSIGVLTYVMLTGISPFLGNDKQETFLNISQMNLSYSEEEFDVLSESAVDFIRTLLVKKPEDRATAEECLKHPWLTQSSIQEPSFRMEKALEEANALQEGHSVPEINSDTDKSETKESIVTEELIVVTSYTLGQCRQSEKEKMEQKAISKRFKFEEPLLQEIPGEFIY
The conditions noted are these: at 1 µM.

The target in experiment [2] is T1, Serine/threonine-protein kinase 17A (Homo sapiens). The conditions noted are these: at 10 µM.
For experiment [3], the target named is T2, Dual specificity tyrosine-phosphorylation-regulated kinase 2 (Homo sapiens) (UniProt Q92630).
T2 sequence (whole entry): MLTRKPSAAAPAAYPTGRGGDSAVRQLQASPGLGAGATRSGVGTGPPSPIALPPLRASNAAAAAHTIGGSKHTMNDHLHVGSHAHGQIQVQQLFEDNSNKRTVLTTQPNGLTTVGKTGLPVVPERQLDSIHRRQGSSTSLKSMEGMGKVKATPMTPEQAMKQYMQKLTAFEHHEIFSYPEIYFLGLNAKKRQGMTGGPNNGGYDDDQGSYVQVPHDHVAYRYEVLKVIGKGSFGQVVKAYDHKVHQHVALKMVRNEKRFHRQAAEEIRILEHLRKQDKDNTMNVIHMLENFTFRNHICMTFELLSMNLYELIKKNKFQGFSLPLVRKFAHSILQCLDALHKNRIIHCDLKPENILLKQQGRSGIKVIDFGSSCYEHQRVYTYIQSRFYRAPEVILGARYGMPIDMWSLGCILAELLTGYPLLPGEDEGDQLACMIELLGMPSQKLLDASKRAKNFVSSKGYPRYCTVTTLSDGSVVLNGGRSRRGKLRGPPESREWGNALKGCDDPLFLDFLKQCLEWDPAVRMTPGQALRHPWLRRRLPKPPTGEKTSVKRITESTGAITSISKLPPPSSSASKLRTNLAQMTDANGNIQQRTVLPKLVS
The conditions noted are these: at 1 µM.

Experiment [4] addresses T2, Dual specificity tyrosine-phosphorylation-regulated kinase 2 (Homo sapiens). Particulars: at 10 µM.
Experiment [5] concerns the target T3, Ephrin type-A receptor 3 (Homo sapiens) (UniProt P29320).
T3 sequence (whole entry): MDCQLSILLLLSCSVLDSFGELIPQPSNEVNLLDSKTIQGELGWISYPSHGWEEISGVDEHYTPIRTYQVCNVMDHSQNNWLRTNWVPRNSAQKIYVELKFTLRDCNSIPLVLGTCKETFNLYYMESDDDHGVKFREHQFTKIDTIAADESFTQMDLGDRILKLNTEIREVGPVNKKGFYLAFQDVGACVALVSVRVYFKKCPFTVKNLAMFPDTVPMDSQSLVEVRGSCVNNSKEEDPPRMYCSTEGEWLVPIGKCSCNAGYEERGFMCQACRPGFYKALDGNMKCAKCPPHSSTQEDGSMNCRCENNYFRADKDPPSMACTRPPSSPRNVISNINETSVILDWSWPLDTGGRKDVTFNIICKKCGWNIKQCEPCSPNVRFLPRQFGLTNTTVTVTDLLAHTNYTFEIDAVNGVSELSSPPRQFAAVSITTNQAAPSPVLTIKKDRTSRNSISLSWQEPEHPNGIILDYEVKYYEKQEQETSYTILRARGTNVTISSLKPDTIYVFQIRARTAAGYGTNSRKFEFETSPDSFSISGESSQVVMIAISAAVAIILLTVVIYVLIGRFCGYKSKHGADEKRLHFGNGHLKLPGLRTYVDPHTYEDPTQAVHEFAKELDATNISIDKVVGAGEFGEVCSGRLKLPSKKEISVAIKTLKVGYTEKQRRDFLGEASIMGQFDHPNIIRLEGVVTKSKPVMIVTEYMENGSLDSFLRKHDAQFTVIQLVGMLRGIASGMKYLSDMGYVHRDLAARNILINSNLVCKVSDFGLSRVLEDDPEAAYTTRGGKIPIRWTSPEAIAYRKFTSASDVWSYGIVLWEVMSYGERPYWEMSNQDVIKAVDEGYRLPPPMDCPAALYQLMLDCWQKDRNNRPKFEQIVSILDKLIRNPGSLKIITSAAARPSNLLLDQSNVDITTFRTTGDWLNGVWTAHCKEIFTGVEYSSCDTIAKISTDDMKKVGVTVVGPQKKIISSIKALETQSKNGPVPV
The conditions noted are these: at 1 µM.

Experiment [6] deals with Death-associated protein kinase 2 (Homo sapiens) (UniProt Q9UIK4). The conditions noted are these: at 1 µM.
For experiment [7] the target is unchanged. The conditions noted are these: at 10 µM.
Experiment [8] addresses T4, Serine/threonine-protein kinase DCLK2 (Homo sapiens) (UniProt Q8N568).
T4 sequence (whole entry): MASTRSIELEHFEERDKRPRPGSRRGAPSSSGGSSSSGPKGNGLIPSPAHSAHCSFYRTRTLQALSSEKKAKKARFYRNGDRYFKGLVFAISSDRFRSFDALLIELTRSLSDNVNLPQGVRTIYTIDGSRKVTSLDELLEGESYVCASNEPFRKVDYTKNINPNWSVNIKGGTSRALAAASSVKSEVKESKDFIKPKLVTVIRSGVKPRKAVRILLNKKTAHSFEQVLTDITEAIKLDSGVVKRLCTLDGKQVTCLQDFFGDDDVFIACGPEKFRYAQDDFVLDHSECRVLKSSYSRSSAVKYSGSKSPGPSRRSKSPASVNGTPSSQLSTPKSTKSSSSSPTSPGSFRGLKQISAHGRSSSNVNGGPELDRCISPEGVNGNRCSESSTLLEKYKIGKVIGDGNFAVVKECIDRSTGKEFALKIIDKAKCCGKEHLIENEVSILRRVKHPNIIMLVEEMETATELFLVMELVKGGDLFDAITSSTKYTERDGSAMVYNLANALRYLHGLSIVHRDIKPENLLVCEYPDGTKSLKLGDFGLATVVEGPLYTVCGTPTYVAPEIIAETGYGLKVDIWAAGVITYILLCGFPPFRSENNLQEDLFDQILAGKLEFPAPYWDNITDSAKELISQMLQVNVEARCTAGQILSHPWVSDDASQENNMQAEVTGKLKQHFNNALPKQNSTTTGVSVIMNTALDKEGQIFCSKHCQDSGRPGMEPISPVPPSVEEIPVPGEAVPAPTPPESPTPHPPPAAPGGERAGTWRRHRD
Particulars: at 1 µM.

Experiment [9] concerns the target T4, Serine/threonine-protein kinase DCLK2 (Homo sapiens). Particulars: at 10 µM.
The target in experiment [10] is T5, Discoidin domain-containing receptor 2 (Homo sapiens) (UniProt Q16832).
T5 sequence (whole entry): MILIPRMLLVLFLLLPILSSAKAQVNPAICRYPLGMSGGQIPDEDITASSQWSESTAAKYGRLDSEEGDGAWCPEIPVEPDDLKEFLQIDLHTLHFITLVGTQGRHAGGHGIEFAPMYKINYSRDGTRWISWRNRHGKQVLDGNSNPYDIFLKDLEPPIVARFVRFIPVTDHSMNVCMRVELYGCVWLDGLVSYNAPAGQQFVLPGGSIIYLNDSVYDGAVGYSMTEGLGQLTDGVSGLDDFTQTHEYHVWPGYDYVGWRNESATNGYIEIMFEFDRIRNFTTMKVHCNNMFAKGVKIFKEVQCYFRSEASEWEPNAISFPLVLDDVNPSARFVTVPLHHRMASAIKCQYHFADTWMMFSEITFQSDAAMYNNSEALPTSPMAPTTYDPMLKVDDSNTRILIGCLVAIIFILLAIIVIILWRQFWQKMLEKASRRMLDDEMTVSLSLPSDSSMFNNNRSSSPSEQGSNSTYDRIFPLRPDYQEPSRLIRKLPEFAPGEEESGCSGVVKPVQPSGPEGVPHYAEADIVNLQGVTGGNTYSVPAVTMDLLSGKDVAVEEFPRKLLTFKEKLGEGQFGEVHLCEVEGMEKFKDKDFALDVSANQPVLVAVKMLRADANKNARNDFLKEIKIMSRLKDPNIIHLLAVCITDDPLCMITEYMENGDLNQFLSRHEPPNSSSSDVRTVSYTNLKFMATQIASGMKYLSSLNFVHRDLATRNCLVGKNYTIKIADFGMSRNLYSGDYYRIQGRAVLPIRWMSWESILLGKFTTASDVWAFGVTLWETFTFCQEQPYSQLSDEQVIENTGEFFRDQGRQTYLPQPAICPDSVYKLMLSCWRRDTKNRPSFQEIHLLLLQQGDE
Particulars: at 1 µM.

In experiment [11] the target is T5, Discoidin domain-containing receptor 2 (Homo sapiens). Particulars: at 10 µM.
Experiment [12] deals with T6, Myotonin-protein kinase (Homo sapiens) (UniProt Q09013).
T6 sequence (whole entry): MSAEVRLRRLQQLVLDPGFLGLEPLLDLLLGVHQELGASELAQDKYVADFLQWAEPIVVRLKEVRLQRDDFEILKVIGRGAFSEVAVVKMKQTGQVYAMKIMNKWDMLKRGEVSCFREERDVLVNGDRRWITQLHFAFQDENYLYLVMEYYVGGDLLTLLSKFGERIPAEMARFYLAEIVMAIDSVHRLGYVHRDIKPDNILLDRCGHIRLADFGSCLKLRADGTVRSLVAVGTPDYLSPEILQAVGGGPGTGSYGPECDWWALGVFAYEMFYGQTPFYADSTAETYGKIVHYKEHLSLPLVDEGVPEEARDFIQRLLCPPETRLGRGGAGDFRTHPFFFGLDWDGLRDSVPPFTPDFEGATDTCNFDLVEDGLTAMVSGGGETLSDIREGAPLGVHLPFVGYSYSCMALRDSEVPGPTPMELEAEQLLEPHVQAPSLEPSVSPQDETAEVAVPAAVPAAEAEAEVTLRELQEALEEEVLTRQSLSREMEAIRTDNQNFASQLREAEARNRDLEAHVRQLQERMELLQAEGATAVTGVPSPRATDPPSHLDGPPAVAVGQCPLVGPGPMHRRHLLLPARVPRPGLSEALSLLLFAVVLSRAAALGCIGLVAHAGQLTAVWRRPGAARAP
Particulars: at 1 µM.

Experiment [13] concerns the target T6, Myotonin-protein kinase (Homo sapiens). Particulars: at 10 µM.
Experiment [14] addresses T7, Ephrin type-A receptor 1 (Homo sapiens) (UniProt P21709).
T7 sequence (whole entry): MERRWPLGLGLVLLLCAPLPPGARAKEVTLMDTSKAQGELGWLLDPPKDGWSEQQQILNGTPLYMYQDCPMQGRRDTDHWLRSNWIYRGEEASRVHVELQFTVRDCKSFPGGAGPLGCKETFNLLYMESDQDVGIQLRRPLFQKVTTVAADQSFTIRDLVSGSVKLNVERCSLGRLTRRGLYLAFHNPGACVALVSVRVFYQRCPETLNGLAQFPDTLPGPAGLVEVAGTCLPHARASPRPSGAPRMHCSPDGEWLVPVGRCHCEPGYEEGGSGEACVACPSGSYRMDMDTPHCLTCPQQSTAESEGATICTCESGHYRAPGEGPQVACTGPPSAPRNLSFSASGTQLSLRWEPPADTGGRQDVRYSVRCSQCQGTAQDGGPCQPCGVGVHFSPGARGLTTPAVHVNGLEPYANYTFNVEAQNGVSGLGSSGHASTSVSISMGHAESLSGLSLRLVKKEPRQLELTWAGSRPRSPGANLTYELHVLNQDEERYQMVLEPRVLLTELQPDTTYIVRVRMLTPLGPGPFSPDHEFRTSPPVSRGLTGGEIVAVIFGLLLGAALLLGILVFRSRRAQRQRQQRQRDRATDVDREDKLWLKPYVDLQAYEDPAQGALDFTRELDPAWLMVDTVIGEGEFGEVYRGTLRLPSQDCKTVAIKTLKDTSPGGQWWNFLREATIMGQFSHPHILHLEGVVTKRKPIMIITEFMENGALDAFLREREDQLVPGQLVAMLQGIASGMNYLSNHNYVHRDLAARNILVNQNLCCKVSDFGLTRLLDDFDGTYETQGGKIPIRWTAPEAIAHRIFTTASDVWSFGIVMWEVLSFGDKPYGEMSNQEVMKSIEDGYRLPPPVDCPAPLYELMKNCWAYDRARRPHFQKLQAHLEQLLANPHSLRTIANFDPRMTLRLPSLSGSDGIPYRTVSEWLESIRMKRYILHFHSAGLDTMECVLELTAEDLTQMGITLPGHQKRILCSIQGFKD
Particulars: at 1 µM.

The target of experiment [15] is T7, Ephrin type-A receptor 1 (Homo sapiens). Particulars: at 10 µM.
In experiment [16] the target is Ephrin type-A receptor 2 (Homo sapiens) (UniProt P29317). The conditions noted are these: at 1 µM.
For experiment [17] the target is unchanged. Particulars: at 10 µM.
Experiment [18] concerns the target Death-associated protein kinase 1 (Homo sapiens) (UniProt P53355). Particulars: at 10 µM.

Sequence of Ephrin type-A receptor 2 (Homo sapiens) (P29317 whole entry): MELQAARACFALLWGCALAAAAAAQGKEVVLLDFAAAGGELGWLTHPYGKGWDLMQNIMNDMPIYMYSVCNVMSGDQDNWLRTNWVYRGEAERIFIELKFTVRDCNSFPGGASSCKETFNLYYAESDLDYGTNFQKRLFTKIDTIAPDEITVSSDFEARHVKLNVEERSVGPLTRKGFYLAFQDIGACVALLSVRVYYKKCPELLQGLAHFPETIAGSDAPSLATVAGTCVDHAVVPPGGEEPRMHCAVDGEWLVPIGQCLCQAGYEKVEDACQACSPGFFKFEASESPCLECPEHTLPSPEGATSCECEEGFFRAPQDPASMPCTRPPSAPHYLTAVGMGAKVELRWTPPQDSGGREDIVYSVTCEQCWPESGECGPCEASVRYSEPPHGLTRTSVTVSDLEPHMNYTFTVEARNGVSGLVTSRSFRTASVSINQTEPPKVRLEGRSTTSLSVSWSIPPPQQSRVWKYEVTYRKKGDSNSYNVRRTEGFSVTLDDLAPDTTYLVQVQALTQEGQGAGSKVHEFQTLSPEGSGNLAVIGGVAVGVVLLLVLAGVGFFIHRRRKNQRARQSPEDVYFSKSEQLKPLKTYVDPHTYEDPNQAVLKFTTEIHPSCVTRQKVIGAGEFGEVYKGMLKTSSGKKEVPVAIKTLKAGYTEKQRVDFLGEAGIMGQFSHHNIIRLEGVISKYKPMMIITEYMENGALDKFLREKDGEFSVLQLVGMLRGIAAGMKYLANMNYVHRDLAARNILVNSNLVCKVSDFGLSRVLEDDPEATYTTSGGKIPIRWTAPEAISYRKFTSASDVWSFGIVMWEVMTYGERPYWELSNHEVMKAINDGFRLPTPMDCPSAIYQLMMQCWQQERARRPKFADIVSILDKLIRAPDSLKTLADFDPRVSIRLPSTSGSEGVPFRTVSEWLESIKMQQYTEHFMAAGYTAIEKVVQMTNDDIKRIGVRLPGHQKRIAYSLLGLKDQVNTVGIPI
Sequence of Death-associated protein kinase 2 (Homo sapiens) (Q9UIK4 whole entry, looked up): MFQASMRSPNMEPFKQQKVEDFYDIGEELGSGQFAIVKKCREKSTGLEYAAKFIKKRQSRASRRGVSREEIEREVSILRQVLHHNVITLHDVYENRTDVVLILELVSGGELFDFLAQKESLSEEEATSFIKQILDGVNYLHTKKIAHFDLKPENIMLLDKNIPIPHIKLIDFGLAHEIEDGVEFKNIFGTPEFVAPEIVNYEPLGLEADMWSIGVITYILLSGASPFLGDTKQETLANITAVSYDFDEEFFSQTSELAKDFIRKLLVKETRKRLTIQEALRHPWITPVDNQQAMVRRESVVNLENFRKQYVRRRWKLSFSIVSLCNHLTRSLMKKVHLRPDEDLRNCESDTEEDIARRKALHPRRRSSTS
Sequence of Death-associated protein kinase 1 (Homo sapiens) (P53355 whole entry, looked up): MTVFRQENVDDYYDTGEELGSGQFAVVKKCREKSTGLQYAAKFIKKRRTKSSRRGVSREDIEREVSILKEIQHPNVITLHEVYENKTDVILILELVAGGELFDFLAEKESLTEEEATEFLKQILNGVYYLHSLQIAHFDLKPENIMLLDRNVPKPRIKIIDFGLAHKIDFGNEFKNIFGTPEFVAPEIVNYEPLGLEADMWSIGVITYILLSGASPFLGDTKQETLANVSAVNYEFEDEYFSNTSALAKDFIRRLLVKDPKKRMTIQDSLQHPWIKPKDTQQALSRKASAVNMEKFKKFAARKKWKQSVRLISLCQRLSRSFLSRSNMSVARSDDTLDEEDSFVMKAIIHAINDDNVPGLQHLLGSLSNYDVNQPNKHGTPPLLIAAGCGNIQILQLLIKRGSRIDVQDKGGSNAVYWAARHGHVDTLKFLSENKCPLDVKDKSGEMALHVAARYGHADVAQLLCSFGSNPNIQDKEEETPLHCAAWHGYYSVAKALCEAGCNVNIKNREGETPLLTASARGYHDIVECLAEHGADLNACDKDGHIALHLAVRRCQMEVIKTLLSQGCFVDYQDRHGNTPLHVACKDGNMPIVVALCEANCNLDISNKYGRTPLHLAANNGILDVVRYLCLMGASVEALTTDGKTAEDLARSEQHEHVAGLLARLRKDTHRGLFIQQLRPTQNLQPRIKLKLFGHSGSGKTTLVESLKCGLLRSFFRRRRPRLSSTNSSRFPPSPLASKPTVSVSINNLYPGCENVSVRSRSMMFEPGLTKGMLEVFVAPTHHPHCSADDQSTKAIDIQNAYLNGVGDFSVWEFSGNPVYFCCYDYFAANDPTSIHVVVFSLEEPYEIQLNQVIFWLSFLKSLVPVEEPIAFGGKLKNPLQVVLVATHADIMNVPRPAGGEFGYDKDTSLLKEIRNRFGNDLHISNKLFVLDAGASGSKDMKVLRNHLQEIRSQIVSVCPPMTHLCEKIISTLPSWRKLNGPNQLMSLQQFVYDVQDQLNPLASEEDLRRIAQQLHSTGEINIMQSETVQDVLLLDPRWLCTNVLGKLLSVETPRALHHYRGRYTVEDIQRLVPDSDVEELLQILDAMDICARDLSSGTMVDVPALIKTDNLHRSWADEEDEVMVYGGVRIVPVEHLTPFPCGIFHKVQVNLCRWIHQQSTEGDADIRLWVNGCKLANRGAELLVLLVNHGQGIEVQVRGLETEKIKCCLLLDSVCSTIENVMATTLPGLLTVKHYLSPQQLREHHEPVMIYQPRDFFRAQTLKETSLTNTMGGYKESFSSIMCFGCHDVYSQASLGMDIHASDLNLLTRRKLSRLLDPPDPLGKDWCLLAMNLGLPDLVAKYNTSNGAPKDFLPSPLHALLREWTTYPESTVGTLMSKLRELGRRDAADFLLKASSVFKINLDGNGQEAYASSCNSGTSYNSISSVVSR

With `N#CCCc1ccc2c(c1)-c1[nH]c3ccc([N+](=O)[O-])cc3c1CC(=O)N2`, the residual activity came to 11% in experiment [1]; 3% in experiment [2]; 28% in [3]; 12% in [4]; 77% in experiment [5].

As to `Nc1nc(Nc2ccc(S(N)(=O)=O)cc2)nn1C(=S)Nc1c(F)cccc1F`, the residual activity in experiment [6] was 84%; in experiment [7], 43%; in experiment [8] it was 13%; in [9], 2%; in [10], 74%; in [11] it was 28%. Moreover, the residual activity was 122% in experiment [12]; 31% in [13]; 1% in experiment [1]; 4% in [2]; 49% in experiment [3]; -1% in [4]. The residual activity in experiment [14] was 1%; in [15] it was 3%; in [16], 13%; in experiment [17] it was -2%; in [5], 65%.

Consider `COc1cc2ncc(-c3ccccc3)nc2cc1OC`, for which the residual activity came out at 78% in [18]; 83% in experiment [6]; 52% in [9]; 92% in experiment [11]; 124% in [1]; 93% in experiment [3]. Further, the residual activity was 99% in experiment [4], 90% in experiment [14], 94% in experiment [15] and 93% in [17].

By residual activity is commonly meant the signal under treatment as a percentage of the control signal.

(Values after ChEMBL document CHEMBL2218924, “A broad activity screen in support of a chemogenomic map for kinase signalling research and drug discovery” (Biochem J, 2013).)
